The text below walks through data of PubChem BioAssay (NCATS).

In assay [1] the target is Rap guanine nucleotide exchange factor 3 (Homo sapiens) (UniProt O95398). As to the kind of experiment: Confirmatory qHTS for antagonist of cAMP-regulated guanine nucleotide exchange factor 3 (EPAC1) (AID 1645880). Further: nearly all actives have a fitted effect of over 55% in size. Further: potency means the concentration at half of the fitted maximal effect. The gist of the method:
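Released BODIPY-GDP fluoresces less than Rap1-bound BODIPY-GDP; the signal is followed at 480/540 nm at 5-min intervals over 30 min, after 5 min at room temperature. Reactions contain 100 nM EPAC1, 250 nM RAP1B-BODIPY-GDP and 50 uM GDP; results are normalized to ATA and DMSO.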
On the technique in general: In qHTS, concentration-response curves come from the screen itself.

Assay [2] has the same target. Nature of the assay: Confirmatory qHTS for agonist of cAMP-regulated guanine nucleotide exchange factor 3 (EPAC1) (AID 1645881). Further: nearly all actives have a fitted effect of over 75% in size. Further: potency means the concentration at half of the fitted maximal effect.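 On activation: EPAC1 catalysed release of BODIPY-GDP from Rap1B seen as fluorescence loss; 100% = effect of cAMP agonist control.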
The target of assay [3] is Rap guanine nucleotide exchange factor 4 (Homo sapiens) (UniProt Q8WZA2). Nature of the assay: Confirmatory qHTS for agonist of cAMP-regulated guanine nucleotide exchange factor 4 (EPAC2) (AID 1645884).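 Further: nucleotide exchange releases bodipy-GDP from Rap1 and this lowers its fluorescence; on the % scale 0 is the no-effect control and ±100 the full control effect; nearly all actives have a fitted effect of over 65% in size.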
Assay [4] shares this target. As to the kind of experiment: Confirmatory qHTS for antagonist of cAMP-regulated guanine nucleotide exchange factor 4 (EPAC2) (AID 1645885). Further: nearly all actives have a fitted effect of over 25% in size. Further: potency means the concentration at half of the fitted maximal effect. On activity change, negative = inhibition: on the % scale 0 is the no-effect control and ±100 the full control effect.
In assay [5] the target is Rap guanine nucleotide exchange factor 3 (Homo sapiens) (UniProt O95398). As to the kind of experiment: Counterscreen qHTS for antagonist of cAMP-regulated guanine nucleotide exchange factor 3 (EPAC1) (AID 1645888). Further: % of control where 0% means no effect. The procedure, abridged:
(§1)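 Rap1B-BODIPY-GDP 250 nM + GDP 50 uM; cpds 7-pt, final 9.74 nM–152 uM (activator mode) or from 7.32 nM upwards (inhibitor mode); RT; FI 480/540 nm at 5 and 30 min, then ± cAMP, reread.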
(In general: Counterscreens check selectivity or assay interference.)

For assay [6] the target is unchanged. As to the kind of experiment: Counterscreen qHTS for agonist of cAMP-regulated guanine nucleotide exchange factor 3 (EPAC1) (AID 1645889). Further: % of control where 0% means no effect; nearly all actives have a fitted effect of over 40% in size. The gist of the method:
as §1

Results filed as inconclusive are left out. Values without a mark were called inactive. Activity calls are given as the source filed them. The call rests on the fitted dose curve; in most records, active means well fitted curve in the direction sought with a large enough effect; inconclusive means small, poorly fitted or top-dose-only effect, or another doubt; inactive means no such curve, though single readings can be large; an effect the other way counts as inactive or inconclusive.

Rap guanine nucleotide exchange factor 3 (Homo sapiens), sequence (O95398 whole entry, looked up): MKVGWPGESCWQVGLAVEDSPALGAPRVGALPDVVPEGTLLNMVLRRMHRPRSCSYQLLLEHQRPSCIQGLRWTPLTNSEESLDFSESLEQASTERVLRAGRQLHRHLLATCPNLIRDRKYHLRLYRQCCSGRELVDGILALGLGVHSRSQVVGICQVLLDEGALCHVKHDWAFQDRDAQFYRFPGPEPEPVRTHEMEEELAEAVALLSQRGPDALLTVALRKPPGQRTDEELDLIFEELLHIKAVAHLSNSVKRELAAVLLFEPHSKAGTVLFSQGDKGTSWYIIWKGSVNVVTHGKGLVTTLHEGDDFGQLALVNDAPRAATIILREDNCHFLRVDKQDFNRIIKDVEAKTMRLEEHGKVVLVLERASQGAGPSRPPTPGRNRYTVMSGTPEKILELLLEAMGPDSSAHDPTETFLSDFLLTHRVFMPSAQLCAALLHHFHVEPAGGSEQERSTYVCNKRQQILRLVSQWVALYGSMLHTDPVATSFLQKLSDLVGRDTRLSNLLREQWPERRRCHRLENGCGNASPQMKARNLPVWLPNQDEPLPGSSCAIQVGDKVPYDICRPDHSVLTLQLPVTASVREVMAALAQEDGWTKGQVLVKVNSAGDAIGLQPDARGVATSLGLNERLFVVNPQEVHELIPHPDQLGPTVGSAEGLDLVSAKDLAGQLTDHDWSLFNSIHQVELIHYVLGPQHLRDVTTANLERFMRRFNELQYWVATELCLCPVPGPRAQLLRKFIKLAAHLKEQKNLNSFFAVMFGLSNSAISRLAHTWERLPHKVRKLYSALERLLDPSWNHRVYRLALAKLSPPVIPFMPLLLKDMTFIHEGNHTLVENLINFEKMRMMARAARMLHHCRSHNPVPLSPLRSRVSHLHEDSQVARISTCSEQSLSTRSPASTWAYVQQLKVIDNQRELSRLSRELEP
Rap guanine nucleotide exchange factor 4 (Homo sapiens), sequence (Q8WZA2 whole entry, looked up): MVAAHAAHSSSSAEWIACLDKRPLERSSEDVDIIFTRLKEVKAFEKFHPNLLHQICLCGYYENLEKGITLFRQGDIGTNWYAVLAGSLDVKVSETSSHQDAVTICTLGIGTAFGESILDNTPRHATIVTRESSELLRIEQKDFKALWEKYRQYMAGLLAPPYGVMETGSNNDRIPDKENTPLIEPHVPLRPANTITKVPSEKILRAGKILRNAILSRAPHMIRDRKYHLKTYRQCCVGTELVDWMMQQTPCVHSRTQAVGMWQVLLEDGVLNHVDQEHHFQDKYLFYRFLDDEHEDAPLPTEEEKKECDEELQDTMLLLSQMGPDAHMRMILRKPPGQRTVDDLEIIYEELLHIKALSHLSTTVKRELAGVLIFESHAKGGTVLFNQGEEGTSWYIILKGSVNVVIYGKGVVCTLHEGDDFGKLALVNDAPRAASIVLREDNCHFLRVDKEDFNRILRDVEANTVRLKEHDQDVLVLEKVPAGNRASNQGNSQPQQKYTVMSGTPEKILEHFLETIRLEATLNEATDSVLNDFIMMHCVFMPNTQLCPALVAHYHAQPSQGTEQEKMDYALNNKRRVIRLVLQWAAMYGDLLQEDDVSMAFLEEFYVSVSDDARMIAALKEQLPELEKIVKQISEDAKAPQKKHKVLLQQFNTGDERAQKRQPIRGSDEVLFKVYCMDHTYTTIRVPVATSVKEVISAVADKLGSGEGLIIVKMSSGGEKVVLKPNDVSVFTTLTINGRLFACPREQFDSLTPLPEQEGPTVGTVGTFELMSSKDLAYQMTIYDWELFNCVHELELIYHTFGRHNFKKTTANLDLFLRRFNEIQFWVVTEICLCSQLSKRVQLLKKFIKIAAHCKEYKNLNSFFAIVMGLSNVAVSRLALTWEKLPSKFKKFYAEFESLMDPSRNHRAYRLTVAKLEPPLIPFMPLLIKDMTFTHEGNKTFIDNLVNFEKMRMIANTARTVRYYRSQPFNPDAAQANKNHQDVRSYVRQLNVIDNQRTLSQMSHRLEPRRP

Take `O=C1S/C(=C\c2ccc(O)c([N+](=O)[O-])c2)C(=O)N1c1ccccc1Cl`: the Potency in assay [1] is 75.7 µM (active); in assay [4] it was 47.8 µM (active). The Potency entry in assay [2], in assay [3], in assay [5] and in assay [6] was “inactive” each time.
As for `COc1ccc(S(=O)(=O)N2CCCC2)cc1C(C)C`, the Potency entry in assay [1], in assay [2] and in assay [4] was “inactive” throughout. Moreover, the activation is -3.36% [at 17.1 µM, percent relative to cAMP agonist control] in assay [3] and 2.24% [at 30.8 µM] in assay [6]. Also, the activity change, negative = inhibition in assay [5] was -3.04% [at 30.8 µM].
As to `O=C(CN(c1ccc(Cl)c(C(F)(F)F)c1)S(=O)(=O)c1ccccc1)N1CCc2ccccc2C1`, the Potency result in assay [1], in assay [2], in assay [3], in assay [4], in assay [5] and in assay [6] was “inactive” each time.
Turning to `COc1ccc(OC)c(NC(=O)Cc2c(C(=O)O)n(C)c3ccc(C)cc23)c1`, the Potency entry in assay [1], in assay [2], in assay [3], in assay [4], in assay [5] and in assay [6] was “inactive” throughout.
For the compound `Cc1cc(NCc2ccco2)n2c(nc3ccccc32)c1C#N`, the Potency entry in assay [1], in assay [2], in assay [3], in assay [4], in assay [5] and in assay [6] was “inactive” in each case.
For the compound `Cc1nn(-c2ccccc2)c(Cl)c1/C=C1\SC(=S)NC1=O`, the Potency in assay [1] was 12 µM (active). For the same compound, the Potency entry in assay [2], in assay [3], in assay [4], in assay [5] and in assay [6] was “inactive” each time.
Consider `O=C(Nc1ccc2nc(-c3ccc4nc[nH]c4c3)[nH]c2c1)c1cccs1`, for which the Potency entry in assay [1], in assay [2] and in assay [4] was “inactive” throughout. Moreover, the activation in assay [3] is 3.61% [at 17.1 µM, percent relative to cAMP agonist control]; in assay [6] it was 15.6% [at 30.8 µM]. In addition, in assay [5], the activity change, negative = inhibition was 8.72% [at 30.8 µM].
As to `CCOC(=O)/C(C#N)=C/c1ccc(N2CCCCC2)cc1`, the Potency result in assay [1] and in assay [4] was “inactive” in each case. The Potency in assay [2] is 56.2 µM (active). Also, the activation was 7.82% [at 17.1 µM, percent relative to cAMP agonist control] in assay [3] and 18.2% [at 30.8 µM] in assay [6]. Further, the activity change, negative = inhibition in assay [5] was -1.56% [at 30.8 µM].
As to `COc1ccc(S(=O)(=O)CC(=O)c2cc3cc(Br)ccc3oc2=O)cc1`, the Potency in assay [1] was 50.1 µM (active). The Potency entry in assay [2] and in assay [4] was “inactive” in each case. For the same compound, the activation in assay [3] was -4.99% [at 17.1 µM, percent relative to cAMP agonist control]; in assay [6] it was 7.34% [at 30.8 µM]. Besides, in assay [5], the activity change, negative = inhibition was -4.76% [at 30.8 µM].
In the case of `Cc1sc(N)c(C(=O)c2ccccc2Cl)c1C`, the Potency result in assay [1], in assay [2], in assay [3], in assay [5] and in assay [6] was “inactive” in each case. For the same compound, in assay [4], the Potency was 19 µM (active).
In the case of `COc1cc(CC(=O)Nc2ccccc2N2CCCCC2)cc(OC)c1OC`, the Potency result in assay [1], in assay [2], in assay [3], in assay [4], in assay [5] and in assay [6] was “inactive” each time.
With `O=C(COC(=O)c1c2c(nc3ccccc13)/C(=C/c1ccco1)CC2)NC1CCCC1`, the Potency in assay [1] was 30.1 µM (active). In addition, the Potency entry in assay [2], in assay [3], in assay [4], in assay [5] and in assay [6] was “inactive” in each case.
Turning to `O=C(CCC(=O)N1CCSc2ccccc21)NCc1cccc(Cl)c1`, the Potency result in assay [1], in assay [2] and in assay [4] was “inactive” throughout. Besides, the activation was 1.67% [at 17.1 µM, percent relative to cAMP agonist control] in assay [3] and 22.1% [at 30.8 µM] in assay [6]. The activity change, negative = inhibition in assay [5] was 1.86% [at 30.8 µM].
With `CCOC(=O)c1ccccc1NC(=O)CSc1nccn1Cc1ccco1`, the Potency result in assay [1], in assay [2], in assay [3], in assay [4], in assay [5] and in assay [6] was “inactive” throughout.
For `O=C(O)CCc1ccc(-c2ccccc2)n1-c1cccc(Br)c1`, the Potency entry in assay [1], in assay [2], in assay [3], in assay [5] and in assay [6] was “inactive” throughout. Also, in assay [4], the outcome was “inactive; activator; fitted 0.0054 uM [at 12.7 µM]”.
Take `CCNC(C(=O)c1c[nH]c2c(CC)cccc12)c1ccccc1` (stereo not given): the Potency entry in assay [1], in assay [2], in assay [3], in assay [4], in assay [5] and in assay [6] was “inactive” throughout.
`Cc1cccc(NC(=S)NC(=O)c2oc3ccccc3c2C)n1`: the Potency entry in assay [1], in assay [2], in assay [3], in assay [4], in assay [5] and in assay [6] was “inactive” throughout.
`C=CCNC(=O)C1CC1(c1cccc(C)c1)c1cccc(C)c1` (stereo not given): the Potency entry in assay [1], in assay [2], in assay [3], in assay [4], in assay [5] and in assay [6] was “inactive” throughout.
Regarding `COC(=O)C1=C(C)N(Cc2ccco2)C(=O)/C1=C\c1ccc(N(C)C)cc1`, the Potency entry in assay [1], in assay [2], in assay [3], in assay [4], in assay [5] and in assay [6] was “inactive” in each case.
Regarding `CCCC[C@@H]1CNC(=O)C(=O)N1CCc1cccc(F)c1`, the Potency entry in assay [1], in assay [2] and in assay [4] was “inactive” each time. In addition, the activation in assay [3] is 9.22% [at 17.1 µM, percent relative to cAMP agonist control]; in assay [6] it was -0.443% [at 30.8 µM]. The activity change, negative = inhibition in assay [5] was -3.55% [at 30.8 µM].
